Screening data deposited in PubChem BioAssay by National Center for Advancing Translational Sciences (NCATS).
This is a sample that favours compounds with a hit; in the whole collection about 2.3% have one here.
TRPV1 agonist: activates the human vanilloid receptor TRPV1; AID 540275; activation, % at 8.33 µM; 0.19% of 320,000 active; TRPV1-expressing cells, Fluo-8 calcium influx, agonist mode; Q8NER1; in the data active = activation above about 80%; inconclusive = between about 30% and that limit; note: 0% is about no effect
Target sequence (Q8NER1 whole entry, looked up): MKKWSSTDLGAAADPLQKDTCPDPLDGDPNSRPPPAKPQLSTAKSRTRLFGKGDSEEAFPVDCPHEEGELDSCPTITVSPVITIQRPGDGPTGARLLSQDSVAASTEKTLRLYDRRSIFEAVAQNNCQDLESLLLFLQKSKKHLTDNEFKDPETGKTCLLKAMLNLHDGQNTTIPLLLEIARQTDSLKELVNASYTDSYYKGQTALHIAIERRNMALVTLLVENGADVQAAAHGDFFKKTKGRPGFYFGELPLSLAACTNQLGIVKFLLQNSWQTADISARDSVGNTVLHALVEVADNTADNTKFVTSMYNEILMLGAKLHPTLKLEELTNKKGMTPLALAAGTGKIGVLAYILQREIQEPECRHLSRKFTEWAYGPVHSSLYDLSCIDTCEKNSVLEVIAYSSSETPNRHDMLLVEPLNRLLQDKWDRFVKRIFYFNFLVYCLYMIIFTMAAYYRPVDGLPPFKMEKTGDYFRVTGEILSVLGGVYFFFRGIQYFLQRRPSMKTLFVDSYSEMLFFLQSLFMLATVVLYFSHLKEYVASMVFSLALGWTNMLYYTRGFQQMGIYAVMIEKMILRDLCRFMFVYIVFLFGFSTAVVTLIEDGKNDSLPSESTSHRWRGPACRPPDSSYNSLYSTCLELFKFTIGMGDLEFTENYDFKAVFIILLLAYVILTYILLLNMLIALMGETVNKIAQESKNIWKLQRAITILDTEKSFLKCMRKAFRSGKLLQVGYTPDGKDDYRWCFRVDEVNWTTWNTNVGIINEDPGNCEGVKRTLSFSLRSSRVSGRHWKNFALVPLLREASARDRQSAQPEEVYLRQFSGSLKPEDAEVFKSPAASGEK
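TRPV1-expressing cells were cultured overnight at 35.5C and loaded with Fluo-8 calcium dye for 40 to 90 min at room temperature. After a 10 s baseline, compound was added and calcium influx was read kinetically for 3 min (ex 480/em 520 nm).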
ELG1 DNA repair: blocks ELG1-dependent DNA repair in HEK293T cells. 2.3% of 330,000 active. Potency, µM (top dose mostly 46.1 µM), inactives show at the highest dose activity change, negative = inhibition, hits mostly inhibitors. HEK293T ELG1-luciferase reporter, luminescence, 16 h; DNA damage induced by 5-fluorouridine; note: potency is the fitted concentration of half-maximal effect; % is set by controls: 0 for no effect and ±100 for the full control effect; nearly all actives have a fitted effect of over 55% in size
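Overnight (16 hr) co-exposure of 2,000 cells/well to 5-fluorouridine and compound at 37 °C preceded detection. Luciferase was quantified via ONE-Glo luminescence; loss of signal denotes inhibition.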
TRPV1 potentiator: human TRPV1 potentiation; potentiation, % at 8.33 µM; TRPV1-expressing cells, Fluo-8 calcium influx, capsaicin EC20 potentiation; 0.02% of 320,000 active; AID 540277; in the data active = potentiation above about 80%; inconclusive = between about 30% and that limit; note: 0% is about no effect
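Cells expressing TRPV1 were dye-loaded with Fluo-8 and read kinetically: 10 s baseline, 3 min after compound (agonist portion), then 2 min after EC20 capsaicin (allosteric enhancer portion). Calcium-bound dye fluorescence at 480/520 nm.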
Giardia kill: kills Giardia lamblia. 0.15% of 340,000 active. Giardia lamblia trophozoite viability. activity change, % at 7.66 µM, hits read low; in the data active = activity change below about -80%; inconclusive = between about -30% and that limit;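 note: parasites exposed to compound for two days anaerobically before the ATP read; % is set by controls: 0 for no effect and ±100 for the full control effect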
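Giardia lamblia trophozoites (100 cells/well) were incubated with compounds for 48 h at 37 deg C under anaerobic conditions. Viability was read as ATP content by one-step luminescence after 15-30 min at room temperature.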
FUS suppressor: suppressors of FUS proteinopathy in yeast | Potency, µM (top dose mostly 76.6 µM), actives largely listed as activators | S. cerevisiae FUS-expressing, growth rescue, OD600, 24 h | 0.24% of 390,000 active;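 note: potency is the fitted concentration of half-maximal effect; plate controls were DMSO vehicle for no effect and reference control for full effect; nearly all actives have a fitted effect of over 55% in size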
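Toxicity suppression screen in FUS-yeast. Cells induced with 2% galactose, starting OD 0.005, treated 24hr at 30C with compounds at multiple final concentrations; growth by OD600.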
ELG1 FLuc counter: luciferase inhibition in cell-free luciferin readout for ELG1 hits. shares compounds with ELG1 DNA repair. cell-free firefly luciferase luminescence counter-screen, ViewLux. Potency, µM (highest dose often 46.1 µM), for the others: top-dose activity change, negative = inhibition, hits mostly inhibitors. 3% of 350 active. AID 624247; note: potency is the fitted concentration of half-maximal effect; % is set by controls: 0 for no effect and ±100 for the full control effect
ELG1 Luc conf: inhibits ELG1-dependent DNA repair in HEK293T cells, confirmed; Potency, µM (top dose mostly 46.1 µM), for inactives: at the top dose activity change, negative = inhibition, actives largely listed as inhibitors; HEK293T ELG1-luciferase levels, luminescence; cells co-treated with 5-fluorouridine; shares compounds with ELG1 DNA repair; 68% of 670 active; note: potency is the fitted concentration of half-maximal effect; % is set by controls: 0 for no effect and ±100 for the full control effect; nearly all actives have a fitted effect of over 55% in size
ELG1 MMS Luc: inhibits ELG1-dependent repair under MMS stimulation in HEK293T cells. Potency, µM (doses to about 46.1 µM), inactives show top-dose activity change, negative = inhibition, hits mostly inhibitors. 53% of 670 active. shares compounds with ELG1 DNA repair. HEK293T luciferase-tagged ELG1 level, MMS stimulated; note: potency is the fitted concentration of half-maximal effect; % is set by controls: 0 for no effect and ±100 for the full control effect; nearly all actives have a fitted effect of over 60% in size
ELG1 5-FU: confirmation of ELG1 repair inhibitors: viability with 5FU. shares compounds with ELG1 DNA repair. cell viability with 5-FU, ELG1-dependent repair. Potency, µM (highest dose often 46.1 µM), inactives show top-dose activity change, negative = viability loss, usual class: cytotoxic. 670 tested, under 10 active. AID 624250;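 note: ELG1-luc HEK293T cells cotreated with 5-fluorouridine at 10 µM final; potency is the fitted concentration of half-maximal effect; viability measured 16 h after compound addition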
ELG1 MMS cell: confirmation of ELG1 repair inhibitors: viability with MMS. shares compounds with ELG1 DNA repair. Cell viability with MMS, ELG1-dependent DNA repair. Potency, µM (doses to about 46.1 µM), without a hit: at the highest dose activity change, negative = viability loss, usual class: cytotoxic. 33% of 670 active. AID 624251;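 note: ELG1-luc HEK293T cells co-treated with 10 µM MMS; potency is the fitted concentration of half-maximal effect; viability read 16 h after compound addition; % is set by controls: 0 for no effect and ±100 for the full control effect; nearly all actives have a fitted effect of over 60% in size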
Cell viab unstim: counter-screen for ELG1 repair inhibitors: unstimulated cell viability | shares compounds with ELG1 DNA repair | cell viability counter-screen, unstimulated, luminescence | Potency, µM (series often up to 45.9 µM), without a hit: at the highest dose activity change, negative = loss of viability, actives largely listed as cytotoxic | 8% of 900 active;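 note: potency is the fitted concentration of half-maximal effect; compound exposure lasted 16 hours before reading; % is set by controls: 0 for no effect and ±100 for the full control effect; nearly all actives have a fitted effect of over 55% in size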
FLuc enzyme: counter-screen for ELG1 repair inhibitors: firefly luciferase inhibition; Potency, µM (titrated, usually from 57.5 µM), for inactives: at the top dose activity, negative = inhibition, actives largely listed as inhibitors; shares compounds with ELG1 DNA repair; 10% of 350 active; purified firefly luciferase, luminescence counter-screen; note: potency is the fitted concentration of half-maximal effect; % is set by controls: 0 for no effect and ±100 for the full control effect
* hit, by the source's call; i = inactive; ? = inconclusive; nt = not tested or not shown. Unless noted, calls come from the whole dose curve; as a rule, active = well fitted curve in the direction sought with a large enough effect; inconclusive = small, poorly fitted or top-dose-only effect, or another doubt; inactive = no such curve, though single readings can be large; an effect the other way counts as inactive or inconclusive.

SMILES | TRPV1 agonist | ELG1 DNA repair | TRPV1 potentiator | Giardia kill | FUS suppressor | ELG1 Luc conf | ELG1 MMS Luc | ELG1 5-FU | ELG1 MMS cell | Cell viab unstim | others
Cc1cccc(C(=O)OCC(=O)c2c(N)n(CC(C)C)c(=O)n(C)c2=O)c1[N+](=O)[O-] | -0.2 | 4.47µM* | -0.7 | -4.8 | i | 12.5µM* | 7.05µM* | 3.2% | 6.28µM* | ?
O=C(Nc1ccccc1-c1nc2ccccc2[nH]1)c1ccc(N2C(=O)CCC2=O)cc1 | 2.8 | 1.83µM* | 0.1 | -11.7 | i | 0.705µM* | ? | ? | 3.5% | -18.4%
Cc1ccccc1-c1nnc(SCC(=O)Nc2cccnc2Cl)o1 | nt | ? | nt | ? | i | nt | nt | nt | nt | 25µM*
COc1cccc(NC(=O)C2CCCN(c3ncnc4onc(-c5ccc(F)cc5)c34)C2)c1 (stereo not drawn) | nt | nt | nt | nt | i | nt | nt | nt | nt | nt
O=C(Cc1ccc(Cl)cc1)NCC(c1cccs1)S(=O)(=O)c1ccccc1 (stereo not drawn) | nt | nt | nt | nt | i | nt | nt | nt | nt | nt
Cc1cccc(Cn2cc(SCC(=O)Nc3nccs3)c3ccccc32)c1 | -0.2 | ? | ? | 12.3 | i | nt | nt | nt | nt | -7.8% | ELG1 FLuc counter=67.2%;FLuc enzyme=2.91µM*
O=C(NCc1ccccn1)c1cc(-c2ccccc2)nc2ccccc12 | 0.5 | ? | 4.5 | -2.0 | nt | nt | nt | nt | nt | nt
COc1ccc(C(=O)NCC(c2ccc3c(c2)OCO3)N2CCN(c3ccccc3F)CC2)cc1 (stereo not drawn) | nt | nt | nt | nt | i | nt | nt | nt | nt | nt
CCOC(=O)c1sc(NC(=O)c2ccccc2)cc1C | 1.8 | ? | -15.0 | -5.5 | i | nt | nt | nt | nt | nt
Cc1ccc2nsnc2c1S(=O)(=O)N(Cc1cc2cccc(C)c2[nH]c1=O)CC1CCCO1 (stereo not drawn) | 2.4 | 2.31µM* | -10.8 | 3.7 | i | ? | 7.91µM* | 5.2% | -15.7% | ?
CCOC(=O)N1CCN(C(=O)c2cnn3c(C(F)F)cc(-c4ccc(C)cc4)nc23)CC1 | ? | 3.66µM* | -12.8 | -9.8 | i | 3.53µM* | 5.4% | ? | -7.8% | ?
CC1CCC(NC(=O)CN2C(=O)NC(C)(C)C2=O)CC1 (stereo not drawn) | 0.7 | 23.4% | 5.3 | 6.9 | i | nt | nt | nt | nt | -17.4% | ELG1 FLuc counter=70.9%;FLuc enzyme=-3.2%
COc1ccc(CCNC(=O)C(=O)NCC(c2ccco2)S(=O)(=O)c2ccccc2)cc1OC (stereo not drawn) | nt | nt | nt | nt | i | nt | nt | nt | nt | nt
CC(C)(C)OC(=O)NCc1ccc(NC(=O)c2nc[nH]c2C(=O)NCCCNC(=O)c2[nH]cnc2C(=O)Nc2ccc(CNC(=O)OC(C)(C)C)cc2)cc1 | nt | 1.83µM* | nt | -3.6 | i | 2.23µM* | 12.5µM* | ? | 25µM* | ?
COc1cc2c(C(=O)Nc3ccccc3F)cn(C)c(=O)c2cc1OC | 7.1 | 4.7% | -23.7 | -1.8 | i | 17.7µM* | 2.6% | ? | ? | -1.0% | ELG1 FLuc counter=5.8%;FLuc enzyme=4.0%
